Test results from PubChem BioAssay AID588726 (The Scripps Research Institute Molecular Screening Center, 2011).
Out of some 360,000 compounds screened, about 8,200 (2.3%) were called active. This is one part of a sample in which actives are shown more often than they occur. Unmarked numbers belong to inactive results. Cut-off read from the data, not from the text of the source: active = inhibition above about 27%; inactive = the rest.

Target: Fructose-bisphosphate aldolase (Mycobacterium tuberculosis (strain ATCC 25618 / H37Rv)) (UniProt P9WQA3)
Assay: M. tuberculosis aldolase activity blockers – biochemical, fluorescence, strain H37Rv, primary screen (AID 588726);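 note: 0% = vehicle and 100% = reference inhibitor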
Conditions: purified M. tuberculosis FBA, fluorescence read-out, at 1 µM, stronger effect = higher value

Fructose-bisphosphate aldolase (Mycobacterium tuberculosis (strain ATCC 25618 / H37Rv)), sequence (P9WQA3 whole entry, looked up): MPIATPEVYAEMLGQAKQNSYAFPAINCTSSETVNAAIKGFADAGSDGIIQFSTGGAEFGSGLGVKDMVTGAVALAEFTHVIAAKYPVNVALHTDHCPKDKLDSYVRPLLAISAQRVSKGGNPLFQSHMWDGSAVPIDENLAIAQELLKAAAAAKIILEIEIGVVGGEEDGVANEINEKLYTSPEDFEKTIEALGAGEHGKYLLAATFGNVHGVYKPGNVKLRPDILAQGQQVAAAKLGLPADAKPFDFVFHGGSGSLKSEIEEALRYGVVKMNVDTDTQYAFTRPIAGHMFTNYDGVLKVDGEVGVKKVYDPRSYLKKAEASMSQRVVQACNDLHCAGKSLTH

Row | Structure (SMILES) | inhibition
1 | COc1cccc(C2CC(c3cccs3)=NN2C(=O)CSC2=NCCS2)c1OC (centres undefined) | 6.98%
2 | CCC1CCCCN1CCNC(=O)c1[nH]c(C)c(C(C)=O)c1C (centres undefined) | -2.24%
3 | Cc1nc2scc(-c3cccs3)c2c(=O)n1N | -0.89%
4 | O=C(Cc1ccccc1[N+](=O)[O-])N1CCN(Cc2ccc3c(c2)OCO3)CC1 | 0.16%
5 | CCOC(=O)N1CCN(C(=O)c2ccc3c(c2)N(Cc2ccc(C)cc2)CCS3)CC1 | 7.61%
6 | Clc1nc(NC2CCCC2)nc(N2CCOCC2)n1 | 2.59%
7 | COc1c(O)cccc1-c1nnn(CCC(=O)OCC(=O)c2ccccc2)n1 | 0.78%
8 | O=C(Nc1nnc(C2CC2)s1)c1ccccn1 | 2.11%
9 | COCCCNS(=O)(=O)c1cccc(S(=O)(=O)c2cccc(S(=O)(=O)NCCCOC)c2)c1 | 0.27%
10 | O=C(NCCN1CCN(Cc2ccccc2)CC1)c1cc2c(=O)[nH]c3ccccc3c2s1 | 47.8% (active)
11 | O=C1OCCN1C(=O)[C@H]1[C@H](c2ccccc2)C(c2ccc(F)cc2)=NN1c1ccccc1 | 11%
12 | C[C@@H]1C(c2ccc(F)cc2)=NN(c2ccc(Br)cc2)[C@H]1C(=O)N1CCOC1=O | 20.3%
13 | O=C1C2N=NN(CC(=O)N3N=C(c4cccc5ccccc45)CC3c3ccccc3)C2C(=O)N1c1ccccc1 (centres undefined) | 11.2%
14 | CC(C)(C)c1ccc(C(=O)NCCn2c(N)c(C#N)c3nc4ccccc4nc32)cc1 | 144% (active)
15 | Cc1ccc(-c2nc3ccccc3[nH]c2=O)cc1 | 76.5% (active)
16 | CC(=O)NC1=NC(=O)CS1 | 3.59%
17 | O=C(Nc1ccccc1C(=O)O)c1ccc(N2C(=O)C3CC=CCC3C2=O)cc1 (centres undefined) | -1.48%
18 | COc1ccc(NC(=O)CN(C)C(=O)c2cc(C)oc2C)cc1 | 0.68%
19 | CCCCN(CCCC)CC(O)Cn1c2ccccc2c(=O)c2ccccc21 (centres undefined) | 71.2% (active)
20 | CN1OC[C@@H]2CN(C(=O)C(C)(C)C)[C@H](c3ccc(-n4ccnc4)cc3)C[C@@H]21 | 3.11%
21 | CCCC1OC23CCCCC2C(C#N)(C#N)C1(C#N)C(=N)O3 (centres undefined) | 48.2% (active)
22 | O=C(NNC(=O)C1CCN(c2ncccn2)CC1)c1ccccc1 | 1.54%
23 | CCN(CC(=O)Nc1c(F)cccc1F)C(=O)c1cnc(C)cn1 | 2.56%
24 | CC(=O)Nc1cccc(-c2ccnc3c2CC(C)(C(=O)NCc2ccco2)O3)c1 (centres undefined) | -0.36%
25 | CCCCC[C@@H]1C=C(C(=O)OCC)[C@H](c2ccccc2)N1S(=O)(=O)c1ccc(C)cc1 | -1.47%
26 | COc1cc2[nH]c(=O)n(CCC(=O)NC3CCN(Cc4ccccc4)CC3)c(=O)c2cc1OC | 5.35%
27 | COCCCn1c(SCC(=O)NC2CCCC2)nnc1-c1ccccc1 | -5.58%
28 | COc1cccc2[nH]c(C(=O)NCCc3ccccc3)cc12 | 33.2% (active)
29 | CN(C)CCNC(=O)c1ccc(Cl)c2cc3ccccc3nc12 | 9.35%
